Measured values: PubChem BioAssay AID1159580 (chemical genetic matrix, 2015)
Where “and” joins values, the source holds several entries; their conditions need not be identical. Equal values may be shown once. The whole screen tested about 5,500 compounds, of which about 2,000 (36%) were called active. Inconclusive results (about 18%) are left out. Cut-off read from the data, not from the text of the source: active = normalized growth mostly below about 0.91 (no sharp cut-off); inconclusive = no clear call, values can overlap the other calls; inactive = mostly above about 0.92. The list shows a part of the results.

Test: chemical genetic growth profiling, strain panel (AID 1159580);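 note: tested at 20 µM; growth read once vehicle control cultures reached saturation at 30 °C; 1 = growth at the plate median or of vehicle wells; lower values mean less growth of the strain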
Settings: growth OD

Measured: normalized growth

Cn1c(=O)[nH]c2ncn(C)c2c1=O
inactive: S. cerevisiae deletion strains, locus YJR043C, strain POL32, hits give low values 1.02 | S. cerevisiae deletion strains, locus YJR075W, strain HOC1, hits give low values 1.01 and 1 | S. cerevisiae deletion strains, locus YKL009W, strain mrt4, hits give low values 1.03 | S. cerevisiae deletion strains, locus YKL068W, hits give low values 0.988 | S. cerevisiae deletion strains, locus YKL085W, strain MDH1 (second series), hits give low values 0.993 | S. cerevisiae deletion strains, locus YKL085W, strain MDH1, hits give low values 0.993 | S. cerevisiae deletion strains, locus YKL160W, strain elf1, hits give low values 1.02 | S. cerevisiae deletion strains, locus YKL190W, strain CNB1, hits give low values 1.01 | S. cerevisiae deletion strains, locus YKR001C, strain vps1, hits give low values 0.997 | S. cerevisiae deletion strains, locus YKR026C, strain gcn3, hits give low values 0.964 | S. cerevisiae deletion strains, locus YKR091W, strain srl3, hits give low values 0.98 | S. cerevisiae deletion strains, locus YLL001W, strain dnm1, hits give low values 0.988 | S. cerevisiae deletion strains, locus YLL026W, hits give low values 0.989 | S. cerevisiae deletion strains, locus YLL041C, strain sdh2, hits give low values 0.978 | S. cerevisiae deletion strains, locus YLR027C, strain aat2, hits give low values 1 | S. cerevisiae deletion strains, locus YLR039C, strain RIC1, hits give low values 1.02 | S. cerevisiae deletion strains, locus YLR058C, strain SHM2, hits give low values 1.01 | S. cerevisiae deletion strains, locus YLR102C, strain apc9, hits give low values 0.995 | S. cerevisiae deletion strains, locus YLR221C, strain rsa3, hits give low values 0.943 | S. cerevisiae deletion strains, locus YLR258W, strain gsy2, hits give low values 0.993 | S. cerevisiae deletion strains, locus YLR262C, strain YPT6 (second series), hits give low values 0.983 | S. cerevisiae deletion strains, locus YLR262C, strain YPT6, hits give low values 1.03 | S. cerevisiae deletion strains, locus YLR268W, strain sec22, hits give low values 0.988 | S. cerevisiae deletion strains, locus YLR320W, strain mms22, hits give low values 0.97 | S. cerevisiae deletion strains, locus YLR330W, strain CHS5, hits give low values 1.01 | S. cerevisiae deletion strains, locus YLR342W, strain FKS1 (second series), hits give low values 1.03 | S. cerevisiae deletion strains, locus YLR342W, strain FKS1, hits give low values 0.975 | S. cerevisiae deletion strains, locus YLR357W, strain rsc2, hits give low values 0.97 | S. cerevisiae deletion strains, locus YLR370C, strain arc18, hits give low values 0.966 | S. cerevisiae deletion strains, locus YLR371W, strain rom2, hits give low values 0.986 | S. cerevisiae deletion strains, locus YLR384C, strain iki3, hits give low values 0.97 | S. cerevisiae deletion strains, locus YLR418C, strain cdc73, hits give low values 1 | S. cerevisiae deletion strains, locus YML016C, strain PPZ1, hits give low values 1.01 | S. cerevisiae deletion strains, locus YML032C, strain rad52, hits give low values 0.995 | S. cerevisiae deletion strains, locus YML120C, strain ndi1, hits give low values 0.995 | S. cerevisiae deletion strains, locus YML124C, strain tub3, hits give low values 0.993 | S. cerevisiae deletion strains, locus YMR058W, strain fet3, hits give low values 0.981 | S. cerevisiae deletion strains, locus YMR078C, strain ctf18, hits give low values 0.984 | S. cerevisiae deletion strains, locus YMR125W, strain sto1, hits give low values 0.987 | S. cerevisiae deletion strains, locus YMR129W, hits give low values 0.984 | S. cerevisiae deletion strains, locus YMR205C, strain PFK2, hits give low values 0.995 | S. cerevisiae deletion strains, locus YMR223W, strain ubp8, hits give low values 1.01 | S. cerevisiae deletion strains, locus YMR231W, strain pep5, hits give low values 0.961 | S. cerevisiae deletion strains, locus YMR263W, strain SAP30, hits give low values 1.01 and 0.996 | S. cerevisiae deletion strains, locus YMR307W, strain GAS1, hits give low values 1.06 and 0.981 | S. cerevisiae deletion strains, locus YNL067W, strain RPL9B, hits give low values 1.01 | S. cerevisiae deletion strains, locus YNL071W, strain lat1, hits give low values 0.974 | S. cerevisiae deletion strains, locus YNL128W, strain TEP1, hits give low values 1.02 | S. cerevisiae deletion strains, locus YNL153C, strain GIM3, hits give low values 1.01 and 0.984 | S. cerevisiae deletion strains, locus YNL175C, strain NOP13, hits give low values 0.997 | S. cerevisiae deletion strains, locus YNL197C, strain WHI3, hits give low values 0.995 | S. cerevisiae deletion strains, locus YNL209W, strain ssb2, hits give low values 0.99 | S. cerevisiae deletion strains, locus YNL224C, strain SQS1, hits give low values 0.99 | S. cerevisiae deletion strains, locus YNL233W, strain BNI4, hits give low values 1.01 | S. cerevisiae deletion strains, locus YNL250W, strain rad50, hits give low values 0.994 | S. cerevisiae deletion strains, locus YNL271C, strain bni1, hits give low values 0.993 | S. cerevisiae deletion strains, locus YNL298W, strain CLA4, hits give low values 1 | S. cerevisiae deletion strains, locus YNL307C, strain MCK1, hits give low values 1.01 | S. cerevisiae deletion strains, locus YNL322C, strain KRE1 (second series), hits give low values 0.989 | S. cerevisiae deletion strains, locus YNL322C, strain KRE1, hits give low values 1 and 1.01 | S. cerevisiae deletion strains, locus YNR049C, strain mso1, hits give low values 0.974 | S. cerevisiae deletion strains, locus YNR052C, strain pop2, hits give low values 0.992 | S. cerevisiae deletion strains, locus YOL006C, strain TOP1, hits give low values 1.04 | S. cerevisiae deletion strains, locus YOL012C, strain htz1 0.946 | S. cerevisiae deletion strains, locus YOL147C, strain pex11, hits give low values 0.988 | S. cerevisiae deletion strains, locus YOR001W, strain rrp6, hits give low values 0.925 | S. cerevisiae deletion strains, locus YOR061W, strain CKA2, hits give low values 1.01 | S. cerevisiae deletion strains, locus YOR069W, strain VPS5, hits give low values 1.01 | S. cerevisiae deletion strains, locus YOR070C, strain gyp1, hits give low values 0.985 | S. cerevisiae deletion strains, locus YOR080W, strain dia2, hits give low values 0.977 | S. cerevisiae deletion strains, locus YOR083W, strain WHI5 (second series), hits give low values 1.02 | S. cerevisiae deletion strains, locus YOR083W, strain WHI5, hits give low values 1.03 | S. cerevisiae deletion strains, locus YOR106W, strain vam3, hits give low values 1.01 | S. cerevisiae deletion strains, locus YOR136W, strain idh2, hits give low values 0.995 | S. cerevisiae deletion strains, locus YOR144C, strain elg1, hits give low values 0.98 | S. cerevisiae deletion strains, locus YOR184W, strain ser1, hits give low values 0.991 | S. cerevisiae deletion strains, locus YOR265W, strain rbl2, hits give low values 0.974 | S. cerevisiae deletion strains, locus YOR270C, strain vph1, hits give low values 0.971 | S. cerevisiae deletion strains, locus YOR290C, strain snf2, hits give low values 1.01 | S. cerevisiae deletion strains, locus YOR316C, strain cot1, hits give low values 0.987 | S. cerevisiae deletion strains, locus YPL051W, strain arl3, hits give low values 0.982 | S. cerevisiae deletion strains, locus YPL055C, strain LGE1, hits give low values 1.04 | S. cerevisiae deletion strains, locus YPL078C, strain atp4, hits give low values 1.01 | S. cerevisiae deletion strains, locus YPL106C, strain sse1, hits give low values 0.984 | S. cerevisiae deletion strains, locus YPL240C, strain hsp82, hits give low values 0.971 | S. cerevisiae deletion strains, locus YPL241C, strain CIN2, hits give low values 1.01 | S. cerevisiae deletion strains, locus YPR119W, strain clb2, hits give low values 0.983 | S. cerevisiae deletion strains, locus YPR141C, strain kar3, hits give low values 0.987 | S. cerevisiae deletion strains, locus YPR163C, strain tif3, hits give low values 0.977 | S. cerevisiae deletion strains, locus YPR167C, strain met16, hits give low values 0.994 | S. cerevisiae deletion strains, strain wtn01, hits give low values 0.992 | S. cerevisiae strains, strain wild type, hits give low values 1
active: S. cerevisiae deletion strains, locus YNL248C, strain rpa49, hits give low values 0.874
